# Inconclusive results are not listed. Activity calls are given as the source filed them. The calls were made as follows, unless noted: active = hit-call score of the fitted dose curve at least 0.9, where 1 is the maximum; inactive = score below 0.9.
# Biological target: Steroid hormone receptor ERR1 (Homo sapiens) (UniProt P11474)
# Experiment: ATG_ERRa_TRANS: Attagene TRANS-FACTORIAL HepG2 Assay for human Estrogen-Related Receptor alpha (ERRa) (AID 2282971; active = hit-call score of the fitted dose curve at least 0.9, where 1 is the maximum)
# Settings: HepG2 Attagene TRANS reporter, ERRa transactivation
# Procedure, shortened: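 Reporter transcripts from ERRa-Gal4 chimera activity measured in transiently transfected human HepG2 cells 24 hours after dosing, using RT-PCR with 6-FAM primer extension, HpaI digestion and capillary electrophoresis; DMSO is baseline.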
# Chain of Steroid hormone receptor ERR1 (Homo sapiens) (P11474 whole entry, looked up): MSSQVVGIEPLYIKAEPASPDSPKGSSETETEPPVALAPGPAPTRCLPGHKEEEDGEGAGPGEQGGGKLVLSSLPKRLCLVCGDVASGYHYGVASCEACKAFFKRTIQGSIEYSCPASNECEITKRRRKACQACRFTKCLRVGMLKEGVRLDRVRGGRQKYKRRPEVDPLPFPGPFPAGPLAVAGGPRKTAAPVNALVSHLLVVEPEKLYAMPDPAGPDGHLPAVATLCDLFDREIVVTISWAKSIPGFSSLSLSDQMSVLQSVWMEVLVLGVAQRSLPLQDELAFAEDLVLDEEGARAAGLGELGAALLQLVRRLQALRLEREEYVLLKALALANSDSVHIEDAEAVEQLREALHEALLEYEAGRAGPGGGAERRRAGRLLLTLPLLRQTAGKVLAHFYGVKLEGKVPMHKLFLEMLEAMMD
row,SMILES,outcome
1,C#CC1(O)CCCCC1,inactive
2,O=c1[nH]c(Cl)c(Cl)cc1Cl,inactive
3,Nc1ccccc1C(=O)OCCc1ccccc1,inactive
4,[CH3][Sn]([CH3])([Cl])[Cl],inactive
5,O=P1(NCCCl)OCCCN1CCCl (stereo not given),inactive
6,CC(Cc1ccc(C(C)(C)C)cc1)CN1C[C@@H](C)O[C@@H](C)C1 (stereo not given in full),inactive
7,O=S(=O)(c1ccccc1)c1ccccc1,inactive
8,Clc1ccc(-c2ccccc2)cc1,inactive
9,Cc1ccc(N(SC(F)(Cl)Cl)S(=O)(=O)N(C)C)cc1,inactive
10,O=CNC(N1CCN(C(NC=O)C(Cl)(Cl)Cl)CC1)C(Cl)(Cl)Cl (stereo not given),inactive

# Biological target: X-box-binding protein 1 (Homo sapiens) (UniProt P17861)
# Experiment: ATG_Xbp1_CIS: Attagene CIS-FACTORIAL HepG2 Assay for human X-box Binding Protein 1 (XBP1) (AID 2282972)
# Settings: HepG2 XBP1 cis-element reporter, Attagene multiplex; actives raise or lower the signal
# Procedure, shortened: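 HepG2 cells transiently transfected with cis-regulated multiple reporter transcription units; endogenous transcription factor activity measured 24 hours after chemical dosing. Reporter mRNA quantified by RT-PCR, 6-FAM primer extension, HpaI digestion and capillary electrophoresis; bidirectional fitting versus DMSO.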
# Chain of X-box-binding protein 1 (Homo sapiens) (P17861 whole entry, looked up): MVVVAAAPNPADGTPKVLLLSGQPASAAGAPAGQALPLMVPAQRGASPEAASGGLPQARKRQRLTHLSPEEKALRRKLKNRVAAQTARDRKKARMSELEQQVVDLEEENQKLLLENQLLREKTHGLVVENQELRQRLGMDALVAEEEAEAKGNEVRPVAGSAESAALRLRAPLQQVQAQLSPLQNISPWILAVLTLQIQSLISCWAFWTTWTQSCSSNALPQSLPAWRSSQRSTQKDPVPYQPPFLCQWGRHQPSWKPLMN
row,SMILES,outcome
1,Nc1ccc(-c2ccc(N)c(N)c2)cc1N,inactive
2,CCOP(O)OCC,inactive
3,C#CC1(O)CCCCC1,inactive
4,O=c1[nH]c(Cl)c(Cl)cc1Cl,inactive
5,CCC(C)c1cc(C(C)(C)C)cc(-n2nc3ccccc3n2)c1O (stereo not given),inactive
6,[CH3][Sn]([Cl])([Cl])[Cl],inactive
7,Nc1c(Cl)c(Cl)c(Cl)c(Cl)c1Cl,inactive
8,COC(=O)c1ccccc1S(=O)(=O)NC(=O)Nc1nc(C)cc(C)n1,inactive
9,Nc1ccccc1C(=O)OCCc1ccccc1,inactive
10,N#Cc1cccc(C#N)c1,inactive
11,O=C(O)CCCc1ccc(N(CCCl)CCCl)cc1,inactive
12,Nc1cc(Cl)cc(Cl)c1,inactive
13,COc1ncc(F)c2nc(S(=O)(=O)Nc3c(F)cccc3F)nn12,inactive
14,COC(C)(C)CCC[C@H](C)C/C=C/C(C)=C/C(=O)OC(C)C,inactive
15,[CH3][Sn]([CH3])([Cl])[Cl],inactive

# Reference: PubChem BioAssay (EPA / NIEHS)
